The record followed here is PubChem BioAssay (Tox21).

Records with an inconclusive call do not appear. A call without a number means that no potency is given here. Active and inactive are the calls of the source. Calls follow the shape of the dose curve; as a rule, active = well fitted cell-killing curve with a large enough effect in the repeat runs; inconclusive = weak or mixed curves, or effect the other way; inactive = no such curve, though single readings can be large or run the other way.

This assay is described as follows: qHTS assay to identify small molecule antagonists of the peroxisome proliferator-activated receptor gamma (PPARg) signaling pathway - cell viability counter screen (AID 743194). Also: nearly all actives have a fitted effect of over 55% in size. The note with it: PPARg-bla HEK293H viability, CellTiter-Glo luminescence, 17 h, co-treated with 50 nM rosiglitazone; series mostly up to 62.6 µM. An excerpt: U.S. Tox21 Program National Center for Advancing Translational Sciences [NCATS] NIH Chemical Genomics Center [NCGC] U.S. Environmental Protection Agency [EPA] National Institutes of Environmental Health Sciences [NIEHS] National Toxicology Program [NTP] U.S. Food and Drug Administration [FDA] Tox21 Assay Overview: The peroxisome proliferator-activated receptors (PPARs) are lipid-activated transcription factors of the nuclear receptor superfamily with three distinct subtypes namely PPAR alpha, PPAR delta (also called PPAR beta) and PPAR gamma (PPARg). All these subtypes heterodimerize with Retinoid X receptor (RXR) and these heterodimers regulate transcription of various genes. PPAR-gamma receptor (glitazone receptor) is involved in the regulation of glucose and lipid metabolism. To identify the compounds that activate PPAR-gamma signaling, GeneBLAzer PPAR gamma UAS-bla HEK293H cell line (Invitrogen, Carlsbad, CA, USA) containing a beta-lactamase reporter gene under the control of an Upstream Activator Sequence (UAS) was used to screen the Tox21 compound library. The cytotoxicity of the Tox21 compound library against the PPARg-bla cell line was tested in parallel by measuring the cell viability using CellTiter-Glo assay in the same wells.
Tox21 Assay Protocol Summary: PPARg-bla cells were dispensed at 3000 cells/5uL/well in 1536-well black wall/clear bottom plates using a Multidrop Combi (Thermo Fisher Scientific, Waltham, MA) dispenser. After the assay plates were incubated at 37 C and 5% CO2 for 5 h, 23 nL of compounds dissolved in DMSO, positive controls or DMSO only was transferred to the assay plate by a Pintool station (Kalypsys, San Diego, CA), followed by addition of 1ul Rosiglitazone (50 nM, final concentration in the wells). The assay plates were incubated at 37 C for 17 h, and then 1 uL of LiveBLAzerTM B/G FRET substrate was added using a Bioraptr Flying Reagent Dispenser (FRD) workstation (Beckman Coulter, Indianapolis, IN, USA). The assay plates were incubated at room temperature for 1 h and fluorescence intensity was measured by an Envision plate reader (PerkinElmer, Shelton, CT). For cell viability readout that measures cytotoxicity, 4 ul/well of CellTiter-Glo reagent was added into the assay plates using a Flying Reagent Dispenser. After 30 min incubation at room temperature, the luminescence intensity in the plates was measured using a ViewLux plate reader (PerkinElmer).
For the molecule `O=C(Cl)c1cc(C(=O)Cl)cc(C(=O)Cl)c1`, the Potency result was “inactive”.
`CC(C)CC(=O)C1C(=O)c2ccccc2C1=O`: the Potency result was “inactive”.
For the molecule `OC(CN1CCC(Cc2ccc(F)cc2)CC1)c1ccc(Cl)cc1` (stereo not given), the Potency entry is “inactive”.
Take `CCCCCCCCCCCC(=O)OC[C@@H](O)[C@H]1OC[C@H](OCCO)[C@H]1OCCO`: the Potency result is “inactive”.
For the molecule `CCOc1ccc(N)c([N+](=O)[O-])c1`, the Potency result was “inactive”.
For `Cc1[nH]c(C)c(Cl)c(=O)c1Cl`, the Potency entry was “inactive”.
Consider `CC(C)O.CC(C)O.CCOC(=O)/C=C(\C)O.CCOC(=O)/C=C(\C)O.[Ti]`, for which the Potency result is “inactive”.
Same read-out and setting: under `CCOC(=O)COC(=O)c1cc(Oc2ccc(C(F)(F)F)cc2Cl)ccc1[N+](=O)[O-]` stands “inactive”.
As to `c1ccc(-c2ccccn2)nc1`, the Potency entry was “inactive”.
Turning to `CC(=O)c1cccc([N+](=O)[O-])c1`, the Potency entry was “inactive”.
With `COCC(C)OC(C)=O` (stereo not given), the Potency entry was “inactive”.
`CC(C)(CO)[N+](=O)[O-]`: the Potency result is “inactive”.
With `COC(C)OC`, the Potency result was “inactive”.
Same read-out and setting: under `N=c1ccn2c(n1)O[C@H]1[C@H](O)[C@@H](CO)O[C@H]12` stands “inactive”.
Same read-out and setting: then `COc1cc2nc(Cl)nc(N)c2cc1OC`, with “inactive”; and `CCCCO`, with “inactive”; and `CN1CCN(C(c2ccccc2)c2ccccc2)CC1`, with “inactive”.
`CCC(Cl)CCC(Cl)C(Cl)CC(Cl)C(Cl)C(Cl)CCl` (stereo not given): the Potency entry was “inactive”.
Regarding `O=C(c1ccc(F)cc1)C1CCN(CCn2c(=S)[nH]c3ccccc3c2=O)CC1`, the Potency result is “inactive”.
In the case of `C#CCN(C)CCCOc1ccc(Cl)cc1Cl`, the Potency result is “inactive”.
On to `O=P(O)(OCc1ccccc1)OCc1ccccc1`, for which the Potency entry is “inactive”.
Turning to `Nc1ccc(N)c2c1C(=O)c1ccccc1C2=O`, the Potency entry was “inactive”.
Still for that read-out and setting: under `NCC(=O)CCC(=O)O` stands “inactive”.
Regarding `COc1ccc(C(=O)Nc2nc3ccccc3c(NCc3ccccc3)c2C#N)cc1`, the Potency entry was “inactive”.
For `CCOC(=O)C1=C[C@]2(CC)CCCN3CCc4c(n1c1ccccc41)[C@@H]32`, the Potency result is “inactive”.
The same measure, in the same setting: under `O=C(O)c1ccccc1Cl` stands “inactive”; under `CCN(CC)CCOC(=O)C(Cc1cccc2ccccc12)CC1CCCO1` (stereo not given), “inactive”.
On the same count and under the same terms, under `O=C1CCC(=O)O1` stands “inactive”.
As for `NC(N)=NCCC[C@H](N)C(=O)O`, the activity change, negative = cytotoxicity is 5.54% [at 5.95 µM] (inactive).
For the molecule `O=[N+]([O-])c1ccc(NCCO)c(OCCO)c1`, the Potency entry is “inactive”.
For `CN(C)CCN(Cc1ccsc1)c1ccccn1`, the Potency result is “inactive”.
Take `COc1ccc(-c2nc3ccc(C4=NNC(=O)CC4C)cc3[nH]2)cc1` (stereo not given): the Potency result is “inactive”.
As to `CCC(CC)Nc1ccc(C)c(C)c1`, the Potency result was “inactive”.
For `CC(CSC(=O)c1ccccc1)C(=O)N1C[C@@H](Sc2ccccc2)C[C@H]1C(=O)O` (stereo not given in full), the Potency entry was “inactive”.
Same read-out and setting: under `CC/C=C\CCOC(=O)CC` stands “inactive”; under `O=[N+]([O-])c1ccc2[nH]ncc2c1`, “inactive”.
On to `OC(C#CCN1CCCC1)(c1ccccc1)c1ccccc1`, for which the Potency entry was “inactive”.
Take `CC1=CCCC(C)(C)C12CCC(C)O2` (stereo not given): the Potency result is “inactive”.
The same measure, in the same setting: then `CCCCNc1ccc(C(=O)OCCOCCOCCOCCOCCOCCOCCOCCOCCOC)cc1`, with “inactive”; and `CCOc1ccc(O)cc1`, with “inactive”.
